Reference: PubChem BioAssay AID602365 (National Center for Advancing Translational Sciences (NCATS), 2012)
Inconclusive results are not listed. A number with no mark means an inactive call. Activity calls are given as the source filed them. Calls follow the shape of the dose curve; as a rule, active = well fitted inhibition curve with a large enough effect; inconclusive = small, poorly fitted or top-dose-only effect; inactive = flat fitted curve, though single readings scatter.

Biological target: Luciferin 4-monooxygenase (Photinus pyralis) (UniProt P08659)
Sequence (P08659 whole entry, looked up): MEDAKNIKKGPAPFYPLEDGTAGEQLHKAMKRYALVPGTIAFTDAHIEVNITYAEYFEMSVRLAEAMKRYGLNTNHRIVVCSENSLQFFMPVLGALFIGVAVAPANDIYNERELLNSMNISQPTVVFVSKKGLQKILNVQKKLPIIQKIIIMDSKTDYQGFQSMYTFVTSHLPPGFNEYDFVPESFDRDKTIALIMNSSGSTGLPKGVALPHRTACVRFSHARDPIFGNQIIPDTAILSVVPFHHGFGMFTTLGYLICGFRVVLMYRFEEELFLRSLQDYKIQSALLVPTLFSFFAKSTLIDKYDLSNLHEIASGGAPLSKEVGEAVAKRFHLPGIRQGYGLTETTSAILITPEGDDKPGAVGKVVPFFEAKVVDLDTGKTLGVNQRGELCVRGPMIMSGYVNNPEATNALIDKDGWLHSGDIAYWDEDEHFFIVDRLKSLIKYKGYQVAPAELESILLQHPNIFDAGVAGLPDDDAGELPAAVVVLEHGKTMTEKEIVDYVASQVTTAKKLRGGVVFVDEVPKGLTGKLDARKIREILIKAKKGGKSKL
Experiment: FLuc inhibitory activity for the follow-up compounds in a biochemical assay with 1mM D-luciferin
Conditions: purified FLuc, luminescence; series mostly up to 57.5 µM; activity change, negative = inhibition: at the top concentration
From the text: NCGC Assay Overview: Firefly (Photinus pyralis) luciferase is one of the most commonly used transcriptional reporters. It is considered one of the more dynamically responsive reporters - that is, responsive to changes in reporter transcription - as it requires no post-translational modifications and is enzymatically active directly after protein synthesis (Wood, 1998). With no endogenous expression in mammalian cells and without the requirement of external excitation, it offers very little background signal, thus generally providing excellent signal to background for most assays. Previous profiling work to determine the prevalence of compounds that affect FLuc enzymatic activity (PubChem AID 411) identified that ~3% of the MLSMR library (then at ~72K) inhibited FLuc. […] Of the compounds identified in this profile that inhibited FLuc, 151 compounds were selected for further analysis, in an effort to better understand their mode of inhibiting FLuc. The assay described here was to determine the activity of the compounds in a FLuc assay that contained a KM concentration of ATP and a high concentration (1mM) of D-luciferin.
NCGC Assay Protocol Summary: Reagents: 50mM Tris acetate, pH 7.5; 10mM Mg acetate; 1mM D-luciferin (Sigma #L9504); 10uM ATP; 0.01% Tween-20; 0.05% BSA; 10nM P. pyralis luciferase (Sigma #L9506) Control compounds used were two known firefly luciferase inhibitors (3-(5-(3-chlorophenyl)-1,2,4-oxadiazol-3-yl)benzoic acid and 5-(2-fluorophenyl)-3-phenyl-1,2,4-oxadiazole), and DMSO. Three microliters containing firefly luciferase substrates in buffer (final concentrations: 50mM Tris acetate, pH 7.5, 10mM Mg acetate, 0.01% Tween-20, 0.05% BSA, 1mM D-luciferin, 10uM ATP) are dispensed into each well of a Greiner white, solid-bottom 1536-well format plate using a flying reagent dispenser (FRD). These assay plates were then treated with 23nL of compound or DMSO using a Kalypsys pin tool, which allows for delivery of a 12-point intraplate titration of each compound to the assay plate (quantitative HTS), with a final compound concentrations ranging from approximately ~60uM to 0.3nM. One microliter of firefly luciferase in […] Tris-acetate buffer was then delivered by FRD to each well for a final enzyme concentration of 10nM. Luciferase activity was then measured using a ViewLux CCD imager (PerkinElmer), with an average exposure time of 2-30 seconds (2X binning, medium/high gain).

| Structure (SMILES) | activity change, negative = inhibition [%] | Potency |
| --- | --- | --- |
| CN(C)S(=O)(=O)c1ccc(C(=O)Nc2cccc(C(=O)O)c2)cc1 | -19.5 |  |
| O=C(Nc1ccccc1C(=O)O)c1cc(S(=O)(=O)Nc2ccccc2)ccc1Cl | -12.9 |  |
| Nc1ccc(C(=O)Nc2ccccc2C(=O)O)cc1 |  | 20.6 µM (active) |
| O=S(=O)(c1ccc(-c2nc3ccccc3s2)cc1)N1CCCC1 | -18.8 |  |
| COc1ccc(CC(=O)Nc2ccc(-c3nc4ccccc4s3)c(C)c2)cc1 | -11.1 |  |
| COc1ccc2nc(NC(=O)c3ccc([N+](=O)[O-])o3)sc2c1 |  | 5.8 µM (active) |
| O=C(O)c1ccc(NC(=O)c2cc(S(=O)(=O)N3CCCCC3)c(Cl)cc2Cl)cc1 | -3.94 |  |
| Cc1cccc(NS(=O)(=O)c2cccc(C(=O)Nc3cccc(C(=O)O)c3)c2)c1 | -10.3 |  |
| COc1cc(C(=O)Nc2cc(C)c(O)c(-c3nc4ccccc4s3)c2)cc(OC)c1OC | 7.61 |  |
| Cc1c(NC(=O)C(C)(C)C)cccc1-c1nc2ccccc2s1 |  | 10.3 µM (active) |
| O=C(Nc1ccccc1C(=O)O)c1ccc(NC(=O)C2CCCCC2)cc1 |  | 16.3 µM (active) |
| O=C(Cc1ccccc1)Nc1ccc(C(=O)Nc2ccccc2C(=O)O)cc1 |  | 20.6 µM (active) |
| Cc1ccc(S(=O)(=O)N2CCOCC2)cc1C(=O)Nc1ccccc1C(=O)O | -7.96 |  |
| O=C(Nc1ccc(Cl)cc1-c1nc2ccccc2s1)c1ccco1 | -9.53 |  |
| O=C(Nc1ccccc1C(=O)O)c1ccccc1 | -19.5 |  |
| CCn1c(C)nc2cc(-c3nc4n(n3)Cc3ccccc3-4)ccc21 |  | 0.163 µM (active) |
| O=C(Nc1ccccc1C(=O)O)c1cccc(NC(=O)c2ccc(Br)o2)c1 |  | 20.6 µM (active) |
| COc1ccccc1C(=O)Nc1ccc(C(=O)O)cc1 | -21.2 |  |
| CCOc1c(Cl)cc(C(=O)Nc2ccccc2C(=O)O)cc1Cl |  | 16.3 µM (active) |

| Structure (SMILES) | activity change, negative = inhibition [%] | Potency |
| --- | --- | --- |
| Cc1c(C)c2ccc(OCC(=O)Nc3ccccn3)c(C)c2oc1=O |  | 0.0919 µM (active) |
| O=C(O)c1cccc(NC(=O)c2cccc(S(=O)(=O)N3CCc4ccccc4C3)c2)c1 | -21.1 |  |
| CC(C)CC(=O)Nc1cccc(C(=O)Nc2ccccc2C(=O)O)c1 |  | 23.1 µM (active) |
| COc1ccc2nc(NC(=O)c3ccc(S(=O)(=O)N4CCCC(C)C4)cc3)sc2c1 (stereo not drawn) | -1.24 |  |
| CC(C)(C)NC(=O)c1ccccc1-c1nc2ccccc2s1 | -9.2 |  |
| COc1ccc(C(=O)Nc2ccccc2C(=O)Nc2ccc(C(=O)O)cc2)cc1 |  | 8.19 µM (active) |
| Cc1cccc(C(=O)Nc2ccc(-c3nc4ccccc4s3)cc2Cl)c1 | -10.9 |  |
| O=C(Cc1ccc(Cl)cc1)Nc1cccc(C(=O)Nc2ccccc2C(=O)O)c1 |  | 36.6 µM (active) |
| Cc1ccc(C(=O)Nc2ccc(C(=O)O)cc2)cc1S(=O)(=O)Nc1ccccc1 | 2.27 |  |
| CCOc1ccc2nc(NC(=O)Cc3cccs3)sc2c1 |  | 18.3 µM (active) |
| Nc1ccc(-c2nc3ccc(C(=O)O)cc3s2)cc1 |  | 1.16 µM (active) |
| CCOc1ccc2nc(NC(=O)c3cc([N+](=O)[O-])ccc3N3CCOCC3)sc2c1 | 0 |  |
| Cc1ccc(C(=O)Nc2ccccc2C(=O)O)cc1S(=O)(=O)N1CCCCCC1 |  | 5.17 µM (active) |
| NC(=O)Cc1ccc2sc(-c3ccccc3)nc2c1 |  | 13 µM (active) |
| O=C(Nc1ccccc1C(=O)O)c1cc(S(=O)(=O)NCc2ccccc2)ccc1Cl | -4.2 |  |
| COc1cccc(-c2nc3ccccc3s2)c1 |  | 5.17 µM (active) |
| O=C(Nc1ccccc1C(=O)O)c1ccc(Cl)c(S(=O)(=O)N2CCOCC2)c1 |  | 18.3 µM (active) |
| O=C(Nc1ccccc1C(=O)O)c1ccc(NC(=O)C2CCCO2)cc1 (stereo not drawn) |  | 20.6 µM (active) |
| CC(=O)Oc1ccc(C(=O)Nc2ccccc2C(=O)Nc2ccc(C(=O)O)cc2)cc1 |  | 18.3 µM (active) |
